# Results taken from PubChem BioAssay AID539 (SRMLSC, 2006).
# Among all 65,000 compounds or so, about 320 (0.49%) were called active.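 The calls were made as follows: active = top-ranked compounds by inhibition in the single 10 µM screen, taking a fixed number of the strongest; inactive = the rest, inconclusive results apart.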 The full list was thinned out, with actives kept by preference.
# Tested on: phosphomevalonate kinase (Streptococcus pneumoniae D39)
# Assay: phosphomevalonate kinase enzyme inhibition – biochemical, mevalonate pathway, pilot trial included, primary screen (AID 539);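 also: 0% = full reaction with DMSO carrier and 100% = background rate without enzyme reaction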
# Details: purified PMK, PK/LDH-coupled NADH absorbance 340 nm, at 10 µM, stronger effect = higher value
# [1] = measured here: pilot screen replicates
SMILES,inhibition,inhibition [1] [%]
c1ccc(CCN2CN=C(Nc3nc4ccccc4o3)NC2)cc1,7% (inactive),
O=C(COc1ccc2c3c(c(=O)oc2c1)CCC3)NC1CCCCC1,15% (inactive),
Cc1nc2nc[nH]n2c(=O)c1NC(=O)c1cccc(OCC(C)C)c1,12% (inactive),
O=C(Cn1nc(Cc2cccnc2)c2ccccc2c1=O)NCC1COc2ccccc2O1 (configuration not stated),7% (inactive),
Cc1cc(NC(=O)Cn2nc(C(F)(F)F)c3c2CCCC3)no1,3% (inactive),
COc1ccccc1N1CCN(c2nc3ccccc3n3nnnc23)CC1,7% (inactive),
COCCNC(=O)C(C#N)c1nc2ccccc2nc1N1CCN(Cc2ccc3c(c2)OCO3)CC1 (configuration not stated),2% (inactive),
COc1ccc(NC(=O)C2CCCN(S(=O)(=O)c3cccc4cccnc34)C2)cc1 (configuration not stated),8% (inactive),
CCC1CCCCN1CCCNC(=O)Cn1nc(-c2ccccc2)ccc1=O (configuration not stated),26% (active),
Fc1c(F)c(C(F)(F)F)c(F)c(F)c1N1CCN(c2ccc3nnc(C(F)(F)F)n3n2)CC1,0% (inactive),
Cc1ccccc1C(=O)Nc1cccc(-c2nnc(SCC(=O)O)n2C)c1,7% (inactive),
O=C(NCCCN1CCCCCC1)C1CC(=O)N(C2CCCC2)C1 (configuration not stated),12% (inactive),
Fc1ccc2nc(Nc3nc4c(s3)CCCC4)sc2c1,8% (inactive),
CCCCNc1nc2c(c(=O)n(C)c(=O)n2C)n1Cc1cccc(OC)c1,0% (inactive),
CC(C)C(NC(=O)c1cccc(S(=O)(=O)N2CCOCC2)c1)C(=O)NCCc1ccccn1 (configuration not stated),11% (inactive),
Cc1ccc(S(=O)(=O)N2CCOCC2)cc1C(=O)NCc1ccc(F)cc1,8% (inactive),
COc1cc(OC)cc(C(=O)Nc2ncc3c(n2)CC(C)(C)CC3=O)c1,11% (inactive),
COC(=O)CCSc1nccn1Cc1ccccc1,0% (inactive),
Cc1ccc(S(=O)(=O)N2CCN(C(=O)CCC(=O)NC3CCCc4ccccc43)CC2)cc1 (configuration not stated),21% (inactive),
Cn1c(=O)c2c(nc(N3CCCCCC3)n2CC(O)COc2ccc(Cl)cc2)n(C)c1=O (configuration not stated),7% (inactive),
O=C1CSC(=O)N1CCOCCN1C(=O)CSC1=O,8% (inactive),

SMILES,inhibition,inhibition [1] [%]
CCOC(=O)N1CCN(Cc2nc3c(c(=O)n(C)c(=O)n3C)n2Cc2ccccc2)CC1,2% (inactive),1
CC1(C)CC(=O)C=C(NC2CC(C)(C)NC(C)(C)C2)C1,8% (inactive),
Cn1c(=O)[nH]c(=O)c2c1nc(Br)n2CCCCSc1nc2ccccc2o1,8% (inactive),
COc1ccc(CCn2nnnc2C(c2ccccc2)N2CCN(C)CC2)cc1OC (configuration not stated),18% (inactive),
CCOc1cc2[nH]c(=S)n(CCCN3CCCC3=O)c(=O)c2cc1OCC,14% (inactive),
CCCCCOC(=O)C1=C(C)Nc2nnnn2C1c1ccc(OC)c(OC)c1OC (configuration not stated),11% (inactive),
O=C(Nc1cccc2c1CCCC2)C1CCN(C(=O)NC2CCCCC2)CC1,13% (inactive),
CCOc1ccc2[nH]c(=O)c(CN(CCCO)C(C)=O)cc2c1,20% (inactive),
O=C(O)CCN1C(=O)CC2(CCCCC2)C1=O,12% (inactive),
Cc1ccccc1-n1nnc2c(=O)oc3ccccc3c21,10% (inactive),4
Cc1ccc(C)n1C(Cc1ccccc1)C(=O)O (configuration not stated),7% (inactive),
COc1ccc2[nH]c3ccc(OC)cc3c2c1,6% (inactive),
O=C(CSc1nnnn1-c1ccc2c(c1)CCC2)Nc1ccc2c(c1)OCCO2,0% (inactive),
CCOC(=O)c1[nH]c2ccc(OC)cc2c1NC(=O)CCN1CCN(Cc2ccccc2)CC1,6% (inactive),
CC(=O)N1CCN(C(=O)Nc2cccc(C(F)(F)F)c2)CC1,17% (inactive),
COc1ccc(N(CC(=O)NC2CCCCCCC2)S(=O)(=O)c2c(C)nn(C)c2C)cc1,10% (inactive),
O=C(Nc1ccc(S(=O)(=O)N2CCCC2)cc1Cl)C1=COCCO1,14% (inactive),
NC(=O)C1CCN(C(=O)c2ccc(C(F)(F)F)cc2)CC1,12% (inactive),
CCC(C)n1[nH]c(=O)cc1N (configuration not stated),5% (inactive),
CCOC(=O)C1CCN(C(=O)C2CCN(S(=O)(=O)c3c(C)noc3C)CC2)CC1,11% (inactive),
COc1ccc(OC)c2c1sc(=NC(=O)CN1C(=O)CCC1=O)n2C,12% (inactive),

SMILES,inhibition,inhibition [1] [%]
CCC1CCCCN1CCNC(=O)c1[nH]c(C)c(C(C)=O)c1C (configuration not stated),1% (inactive),
CCOC(=O)C1CCN(C(=O)C2CCN(S(=O)(=O)CC)CC2)CC1,2% (inactive),
COc1ccc(C(c2nnnn2C2CCCCC2)N2CCN(c3ccccc3F)CC2)cc1 (configuration not stated),3% (inactive),
CCC(=O)c1ccc(OCC(O)CN2CCN(c3cccc(C(F)(F)F)c3)CC2)cc1 (configuration not stated),0% (inactive),
C1=C(CCNc2ncnc3c2cnn3-c2ccccc2)CCCC1,8% (inactive),0.5
CCOC(=O)C1CCN(C(=O)C2CCN(S(=O)(=O)N3CCCC3)CC2)CC1,30% (active),
Cn1c(=O)oc2cc(S(=O)(=O)N3CCC(C(=O)Nc4ccc(OC(F)(F)F)cc4)CC3)ccc21,14% (inactive),2
CC(C)N(C(=O)Cn1c(SCC(=O)N2CCN(c3ccccc3)CC2)nc2ccccc21)C(C)C,4% (inactive),
c1csc(-c2nc(-c3ccncc3)no2)c1,0% (inactive),
c1cnc(NC2C3CC4CC(C3)CC2C4)nc1 (configuration not stated),7% (inactive),
COc1ccc(C2C(C(=O)Nc3ccccc3OC)=C(C)Nc3nnnn32)c(OC)c1 (configuration not stated),8% (inactive),
COc1ccccc1NC(=O)C1=C(C)NC2=C(C(=O)CCC2)C1c1ccc(C)o1 (configuration not stated),26% (active),
CCN(CC)S(=O)(=O)c1cccc(C(=O)NCC(=O)OCC(=O)NCc2ccccc2)c1,0% (inactive),
Cc1ccccc1CN1CCN(C(=O)c2cccc(F)c2)CC1,0% (inactive),2
N=c1c2c3c(sc2ncn1N)CCCCC3,17% (inactive),
COc1ccc(S(=O)(=O)N2CCC(C(=O)N3CCOCC3)CC2)cc1OC,8% (inactive),
c1ccc(CCn2nnnc2CN2CCN(C3CCCC3)CC2)cc1,0% (inactive),0.5
COc1ccc(OC)c2[nH]c(=O)c(CCNC(=O)C(C)(C)C)cc12,7% (inactive),
Cc1ccc(C(=O)NC2CC(C)(C)NC(C)(C)C2)c(C)c1,1% (inactive),
